In article PMC5540273 (PLoS ONE, 2017):

How the values were obtained:
Details in all cases: concentration: 1 μM, replicates: in singlicate; n = 1
[1] = system: T1, RSK2(Kin.Dom.1-N-terminal)
T1 construct: gene RPS6KA3

[2] = system: T2, RSK2(Kin.Dom.2-C-terminal)
T2 construct: gene RPS6KA3

[3] = system: T3, RSK3(Kin.Dom.1-N-terminal)
T3 construct: gene RPS6KA2

[4] = system: T4, RSK3(Kin.Dom.2-C-terminal)
T4 construct: gene RPS6KA2

[5] = system: T5, RSK4(Kin.Dom.1-N-terminal)
T5 construct: gene RPS6KA6

[6] = system: T6, RSK4(Kin.Dom.2-C-terminal)
T6 construct: gene RPS6KA6

S6K1 = system: S6K1
SBK1 = system: SBK1
SGK2 = system: SGK2
SGK3 = system: SGK3
SGK = system: SGK
SIK2 = system: SIK2
SIK = system: SIK
SLK = system: SLK
SNARK = system: T7, SNARK
T7 construct: gene NUAK2

SNRK = system: SNRK
SRC = system: SRC
SRMS = system: SRMS
SRPK1 = system: SRPK1
SRPK2 = system: SRPK2
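Further: KINOMEscan kinase panel screen.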

SMILES | %Inh [1] [%] | %Inh [2] [%] | %Inh [3] [%] | %Inh [4] [%] | %Inh [5] [%] | %Inh [6] [%] | %Inh (S6K1) [%] | %Inh (SBK1) [%] | %Inh (SGK2) [%] | %Inh (SGK3) [%] | %Inh (SGK) [%] | %Inh (SIK2) [%] | %Inh (SIK) [%] | %Inh (SLK) [%] | %Inh (SNARK) [%] | %Inh (SNRK) [%] | %Inh (SRC) [%] | %Inh (SRMS) [%] | %Inh (SRPK1) [%] | %Inh (SRPK2) [%]
COc1ccc(Nc2nccc(N3CCC(NC(=O)Nc4cccc(C(C)=O)c4)C3)n2)cc1 (stereo not drawn) [GSK1379731] | 0 | 0 | 1 | 0 | 0 | 2 | 9 | 20 | 0 | 0 | 0 | 0 | 0 | 0 | 0 | 0 | 0 | 0 | 6 | 0
CC(=O)Nc1ccc(COc2ccc(Nc3ccnc4cc(-c5ccccn5)ccc34)cc2)cc1.Cl [GW440148] | 0 | 6 | 3 | 11 | 0 | 26 | 0 | 0 | 0 | 8 | 0 | 0 | 4 | 0 | 15 | 0 | 29 | 88 | 46 | 12
Fc1ccc(-c2ncn(CCCN3CCOCC3)c2-c2ccccn2)cc1 [SB-211742] | 0 | 49 | 0 | 35 | 0 | 0 | 0 | 0 | 0 | 0 | 0 | 0 | 11 | 23 | 0 | 0 | 0 | 0 | 0 | 60
COC(=O)Nc1nc2cc(Oc3ccc(NC(=O)Nc4cc(F)ccc4F)cc3)ccc2[nH]1.Cl [GW701424] | 5 | 1 | 8 | 13 | 0 | 18 | 2 | 6 | 0 | 12 | 2 | 0 | 0 | 9 | 0 | 0 | 0 | 0 | 0 | 29
CCCCCc1nc2c(N)ncnc2n1CCCCC [SKF-97255] | 32 | 0 | 0 | 7 | 20 | 0 | 13 | 0 | 0 | 0 | 0 | 1 | 8 | 8 | 0 | 0 | 14 | 25 | 0 | 11
COc1ccc(CNC(=O)NC2CCN(c3ccnc(Nc4ccc(OC)cc4)n3)C2)cc1 (stereo not drawn) [GSK1379727] | 7 | 0 | 0 | 0 | 0 | 21 | 2 | 3 | 0 | 0 | 25 | 0 | 1 | 0 | 0 | 0 | 0 | 5 | 43 | 35
NS(=O)(=O)CCc1cccc(Nc2nccc(-c3c(-c4cccc(NC(=O)c5c(F)cccc5F)c4)nn4ccccc34)n2)c1 [GSK336735] | 15 | 0 | 45 | 0 | 0 | 2 | 20 | 27 | 0 | 3 | 0 | 37 | 94.7 | 97.7 | 86 | 0 | 97.8 | 98.8 | 62 | 0
O=C(NCCNc1ccnc(Nc2ccc(F)cc2)n1)c1cc2ccccc2s1 [GSK1379874] | 0 | 0 | 0 | 0 | 0 | 1 | 0 | 0 | 0 | 0 | 0 | 0 | 0 | 17 | 0 | 0 | 0 | 0 | 3 | 19
O=c1cc(N2CCOCC2)nc2n(Cc3cccc(C(F)(F)F)c3)ccn12 [GSK2297543] | 16 | 6 | 0 | 6 | 0 | 13 | 0 | 37 | 0 | 5 | 0 | 0 | 0 | 18 | 0 | 0 | 0 | 0 | 24 | 0
